Results from PubChem BioAssay (EPA / NIEHS).
Results filed as inconclusive are left out. Calls of active or inactive are those of the source. How the source made its calls: active means hit-call score of the fitted dose curve at least 0.9, where 1 is the maximum; inconclusive means response in the unintended direction; inactive means score below 0.9.

experiment: CCTE_Harrill_HTTr_CellCount_MCF7: CCTE's Cell Proliferation Assessment for the High-Throughput Transcriptomics (HTTr) Platform, Harrill Lab (AID 2284012);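 further: cells exposed to compound for six hours; intended direction is loss of nuclei count meaning fewer cells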
Text: This is a cell-based assay that evaluates cell viability and cell growth using high content imaging to count the number of Hoechst-labeled nuclei that are present in an assay well in 384-well format.This is a cell-based assay that evaluates cell viability and cell growth in MCF-7 cells. This was part of a full screening experiment. High content imaging is used to count the number of Hoechst-labeled nuclei that are present in an assay well in 384-well format.The assay component endpoint CCTE_Harrill_HTTr_CellCount_MCF7 was analyzed with bidirectional fitting relation to DMSO as the negative control and baseline of activity. Using a type of viability reporter, loss-of-signal activity can be used to understand changes in cell count. To generalize the intended target to other relatable targets, this assay endpoint is annotated to cell cycle, where the subfamily is cell count.
Chemicals were tested in MCF7 cells in an eight point dilution series with a six hour exposure duration.

SMILES | outcome
C/C(=N\NC(=O)Nc1cc(F)cc(F)c1)c1ncccc1C(=O)O | inactive
O=[N+]([O-])c1ccc(Cl)c(Cl)c1 | inactive
O=NN1CCCC1 | inactive
CCCCC(CC)COP(=O)(Oc1ccccc1)Oc1ccccc1 (stereo not given) | inactive
CC1(C)CN=C(NN=C(/C=C/c2ccc(C(F)(F)F)cc2)/C=C/c2ccc(C(F)(F)F)cc2)NC1 | inactive
CCCCc1ccccc1 | inactive
CC(Cc1ccc(OCC(=O)O)cc1)NCC(O)c1csc(C(F)(F)F)n1 (stereo not given) | inactive
COP(=O)(O)OC | inactive
ClC1=C(Cl)C2(Cl)C3C(Cl)C(Cl)CC3C1(Cl)C2(Cl)Cl (stereo not given) | inactive
CCOP(=S)(OCC)SCSCC | inactive
Cc1cccc(N)c1 | inactive
ClC(Cl)(Cl)c1ccccc1 | inactive
O=P1(N(CCCl)CCCl)NCCCO1 (stereo not given) | inactive
O=P(OCC(Br)CBr)(OCC(Br)CBr)OCC(Br)CBr (stereo not given) | inactive
CCCN(CCC)c1c([N+](=O)[O-])cc(C(C)C)cc1[N+](=O)[O-] | inactive
CCOS(=O)(=O)OCC | inactive
CCOc1ccc(C(C)(C)COCc2cccc(Oc3ccccc3)c2)cc1 | inactive
c1cc2c3c(cccc3c1)CC2 | inactive
CCCCN(CCCC)N=O | inactive
Nc1ccc2ccccc2c1 | inactive

SMILES | outcome
CC(C)(C)N(NC(=O)c1ccc(Cl)cc1)C(=O)c1ccccc1 | inactive
CCOP(=S)(NC(C)C)Oc1ccccc1C(=O)OC(C)C (stereo not given) | inactive
CCN(CC)c1ccccc1 | inactive
Cc1ccc(O)cc1C | inactive
CC(Cl)(Cl)C(=O)O | inactive
CCCCOCC1CO1 (stereo not given) | inactive
Cc1ccc(N)cc1N | inactive
CCOP(=S)(Oc1ccc([N+](=O)[O-])cc1)c1ccccc1 (stereo not given) | inactive
CCCCN(CC)C(=O)SCCC | inactive
O=C(O)CF | inactive
O=[N+]([O-])c1ccccc1 | inactive
CSC(C)(C)C=NO | inactive
CCC1(c2ccccc2)C(=O)N=C(O)NC1=O (stereo not given) | inactive
CC(O)C#N (stereo not given) | inactive
Cc1c([N+](=O)[O-])cc2c(c1[N+](=O)[O-])C(C)(C)CC2(C)C | inactive
CCOP(=S)(S)OCC | inactive
[N-]=[N+]=[N-] | inactive
O=C(O)C(Cl)Cl | inactive
CC(C)(C)c1ccc(O)cc1 | inactive
N#Cc1ccc(O)cc1 | inactive
